Laboratory results taken from PubChem BioAssay (NCATS).
Results filed as inconclusive are left out. The source made the active and inactive calls. Unless noted, calls come from the whole dose curve; as a rule, active = well fitted curve in the direction sought with a large enough effect; inconclusive = small, poorly fitted or top-dose-only effect, or another doubt; inactive = no such curve, though single readings can be large; an effect the other way counts as inactive or inconclusive.

Assays:
[1] = molecular target: Lysosomal acid glucosylceramidase (Homo sapiens) (UniProt P04062); assay: Glucocerebrosidase-p2 (AID 348; in the data active = potency below about 10 µM; note: potency is the fitted concentration of half-maximal effect); conditions: purified GBA, blue fluorogenic substrate, 40 min
Lysosomal acid glucosylceramidase (Homo sapiens), sequence (P04062 whole entry, looked up): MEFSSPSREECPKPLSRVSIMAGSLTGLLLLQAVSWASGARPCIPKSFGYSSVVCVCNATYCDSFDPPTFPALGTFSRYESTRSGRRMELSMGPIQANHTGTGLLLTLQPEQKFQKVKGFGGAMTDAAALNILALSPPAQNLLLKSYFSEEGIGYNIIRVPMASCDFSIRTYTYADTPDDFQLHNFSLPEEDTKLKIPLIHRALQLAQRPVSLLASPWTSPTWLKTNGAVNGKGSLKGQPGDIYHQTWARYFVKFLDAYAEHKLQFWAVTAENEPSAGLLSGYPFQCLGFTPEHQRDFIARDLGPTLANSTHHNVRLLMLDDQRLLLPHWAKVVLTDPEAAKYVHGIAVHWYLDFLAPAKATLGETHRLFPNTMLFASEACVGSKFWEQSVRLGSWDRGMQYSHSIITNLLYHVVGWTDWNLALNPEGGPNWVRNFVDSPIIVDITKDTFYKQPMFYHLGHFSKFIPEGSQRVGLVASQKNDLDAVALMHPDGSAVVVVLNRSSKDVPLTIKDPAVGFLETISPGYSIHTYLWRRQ
Summary of the method: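 Normal human glucocerebrosidase (0.2 nM) with blue fluorogenic substrate (80 uM final) in citrate/phosphate pH 5.9 with 10mM sodium taurocholate, 0.01% tween-20; 40 min RT, NaOH/glycine stop; fluorescence Ex 365/Em 440; AC50 from a titration from 0.6 nM upwards.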

[2] = AP1 Signaling Pathway (AID 357; active = well fitted curve in either direction with a large enough effect, not every such curve was filed as active;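 note: ME-180 reporter cells stimulated with EGF at its EC50 level; % is set by controls: 0 for no effect and ±100 for the full control effect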); conditions: ME-180 AP-1-bla reporter, EGF-induced, beta-lactamase ratio, 5 h
Summary of the method: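 Modulation of EGF-driven AP-1 transcription was assessed with a beta-lactamase reporter in ME-180 cells. Compound and EC50 EGF were co-incubated 5 hours at 37 °C before 2.5-hour CCF4 loading at room temperature and dual-emission reading.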

[3] = NFAT Signaling Pathway (AID 444; active = well fitted curve in either direction with a large enough effect, not every such curve was filed as active;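 note: carbachol stimulus at about its EC50 of 1 µM final; % is set by controls: 0 for no effect and ±100 for the full control effect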); conditions: Jurkat NFAT-bla M1, carbachol, beta-lactamase ratio, 5 h
Summary of the method: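 Jurkat cells carrying an NFAT-driven β-lactamase reporter and co-transfected muscarinic M1 receptor were treated with compound plus carbachol (1 uM final, an EC50 level) for 5 h at 37 °C. CCF4 loading followed for 1 h at RT; 460/530 nm ratio gave %activity.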

[4] = Stat Signaling Pathway (AID 446; active = well fitted curve in either direction with a large enough effect, not every such curve was filed as active;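 note: ME-180 cervical cancer cells given 40 pM IL-6 alongside compound; SIE-controlled beta-lactamase reporter measured as 460/530 nm FRET emission ratio; % is set by controls: 0 for no effect and ±100 for the full control effect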); conditions: ME-180 (cervical carcinoma) SIE beta-lactamase reporter, IL-6 stimulated, 5 h
Summary of the method: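 Overnight-plated ME-180 cells bearing a STAT Inducible Element beta-lactamase reporter; 5 h co-exposure to compound and 40 pM IL-6; values normalized to 300 pM IL-6 and 125 nM JAK inhibitor controls.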

[5] = molecular target: Guanine nucleotide-binding protein G(i) subunit alpha-1 (Homo sapiens) (UniProt P63096); assay: qHTS Assay for Inhibitors of RGS12 GoLoco Motif Activity (Green Fluorophore) (AID 879);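 note: 0% = labeled peptide with Gαi1 and full inhibition = labeled peptide alone without protein; negative values mean loss of peptide binding seen as reduced polarization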
Guanine nucleotide-binding protein G(i) subunit alpha-1 (Homo sapiens), sequence (P63096 whole entry, looked up): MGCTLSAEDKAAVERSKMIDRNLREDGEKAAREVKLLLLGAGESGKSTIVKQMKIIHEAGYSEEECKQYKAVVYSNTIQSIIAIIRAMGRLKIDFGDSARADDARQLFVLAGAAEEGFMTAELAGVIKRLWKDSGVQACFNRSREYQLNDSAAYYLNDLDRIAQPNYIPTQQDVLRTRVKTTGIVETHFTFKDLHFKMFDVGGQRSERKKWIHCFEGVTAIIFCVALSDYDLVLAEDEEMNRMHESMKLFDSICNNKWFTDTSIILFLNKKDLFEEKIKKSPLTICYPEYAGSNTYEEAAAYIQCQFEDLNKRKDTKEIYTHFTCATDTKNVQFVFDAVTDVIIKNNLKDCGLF
Summary of the method: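 A drop in FITC polarization marked displacement of the FITC-tagged RGS12 GoLoco peptide (10 nM) from Gαi1 (50 nM). Compounds were incubated 10 min at room temperature in Tris pH 7.5 buffer containing 150 mM NaCl, 0.1 mM GDP and 0.05% NP40; unlabeled peptide titration served as control.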

[6] = qHTS Assay for Identification of Small Molecule Agonists for Thrombopoietin (TPO) Signaling Pathway (AID 917); note: % is set by controls: 0 for no effect and ±100 for the full control effect
Summary of the method: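 Ba/F3 (mouse) + hTPO receptor + GpIIb-promoter luciferase; IL-3 withdrawn overnight; compound + 26 pM TPO (EC50), 24 hrs, 37 C, 5% CO2; Steadylite luminescence, 10 min RT.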

[7] = molecular target: Pyruvate kinase PKM (Homo sapiens) (UniProt P14618); assay: qHTS Assay for Activators of Human Muscle Pyruvate Kinase (AID 954; active = well fitted curve in the direction sought with a large enough effect, not every such curve was filed as active;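 note: 0% = uninhibited enzyme and -100% = no enzyme or full thiadiazolimine inhibition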)
Pyruvate kinase PKM (Homo sapiens), sequence (P14618 whole entry, looked up): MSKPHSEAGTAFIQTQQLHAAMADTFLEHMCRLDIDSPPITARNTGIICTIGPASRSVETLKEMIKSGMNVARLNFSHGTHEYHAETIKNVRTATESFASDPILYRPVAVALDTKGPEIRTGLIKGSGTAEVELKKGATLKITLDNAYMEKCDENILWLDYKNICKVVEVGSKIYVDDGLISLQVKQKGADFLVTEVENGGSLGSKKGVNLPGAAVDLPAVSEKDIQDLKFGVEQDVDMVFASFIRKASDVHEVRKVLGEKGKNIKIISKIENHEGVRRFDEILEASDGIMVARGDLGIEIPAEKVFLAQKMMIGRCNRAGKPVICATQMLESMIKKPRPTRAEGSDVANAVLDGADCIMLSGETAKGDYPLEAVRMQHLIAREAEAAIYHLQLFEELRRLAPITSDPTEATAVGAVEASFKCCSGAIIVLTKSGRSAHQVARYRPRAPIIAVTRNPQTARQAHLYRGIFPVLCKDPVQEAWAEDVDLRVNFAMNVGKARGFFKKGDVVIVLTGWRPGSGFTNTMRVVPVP
Summary of the method: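 Screening used highly purified human pyruvate kinase M2 under submaximal activity, with PEP at its Km and ADP below Km. After an hour at room temperature, ATP was read by luciferase luminescence.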

[8] = molecular target: alpha-glucosidase (Oryza sativa, rice) (UniProt Q653V4); assay: Counterscreen for Glucocerebrosidase Inhibitors: qHTS Assay for Rice alpha-Glucosidase at pH 5.0 (AID 997);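 note: 0% = full activity with enzyme and -100% = basal without enzyme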
Summary of the method: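 Endpoint fluorogenic assay at pH 5.0: compounds (0.7 nM to 77 uM) titrated against 4 nM rice enzyme and 400 uM 4-MU-alpha-glucoside for 20 min at room temperature; NaOH/glycine stop, read ex 365/em 440 nm, Hill-fitted AC50.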

[9] = qHTS Assay for Lipid Storage Modulators (AID 1519; calls by dose curve); conditions: Drosophila S3 cells, BODIPY lipid droplet/cell ratio, laser cytometry, cells loaded with oleic acid
Summary of the method: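 Cells seeded at 5,000 per well were treated with compounds over a concentration series and loaded with oleic acid (400 uM, as added). Lipid droplet fluorescence (488 nm excitation, 500-530 nm channel) was read by laser-scanning cytometry and normalized to 20 uM Triacsin C.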

[10] = molecular target: Cytochrome P450 2C9 (Homo sapiens) (UniProt P11712); assay: qHTS Assay for Inhibitors and Substrates of Cytochrome P450 2C9 (AID 883); note: % is set by controls: 0 for no effect and ±100 for the full control effect; nearly all actives have a fitted effect of over 60% in size
Cytochrome P450 2C9 (Homo sapiens), sequence (P11712 whole entry, looked up): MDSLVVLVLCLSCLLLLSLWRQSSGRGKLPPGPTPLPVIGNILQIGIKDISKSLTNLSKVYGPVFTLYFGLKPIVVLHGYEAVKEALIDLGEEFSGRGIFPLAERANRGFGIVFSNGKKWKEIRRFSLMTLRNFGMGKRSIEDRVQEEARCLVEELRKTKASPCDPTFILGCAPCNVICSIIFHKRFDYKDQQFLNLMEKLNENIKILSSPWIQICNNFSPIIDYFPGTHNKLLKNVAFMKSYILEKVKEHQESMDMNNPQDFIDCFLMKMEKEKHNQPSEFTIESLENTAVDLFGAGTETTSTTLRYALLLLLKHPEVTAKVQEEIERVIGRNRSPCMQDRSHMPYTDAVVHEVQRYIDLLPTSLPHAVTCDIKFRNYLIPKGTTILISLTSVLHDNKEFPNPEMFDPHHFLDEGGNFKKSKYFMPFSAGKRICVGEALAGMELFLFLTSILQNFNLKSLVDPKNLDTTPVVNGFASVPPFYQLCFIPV
Summary of the method: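 A luminogenic readout tracked human CYP2C9 (10nM) converting deoxyluciferin (100uM, at KM) in 25mM KPO4 during 60 min at 37C with regenerated NADPH. Values normalized to 57uM sulphaphenazole as complete inhibition.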

[11] = molecular target: Cytochrome P450 2D6 (Homo sapiens) (UniProt P10635); assay: qHTS Assay for Inhibitors and Substrates of Cytochrome P450 2D6 (AID 891);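 note: luciferin methyl ether substrate demethylated by CYP2D6 with NADPH regeneration; % is set by controls: 0 for no effect and ±100 for the full control effect; nearly all actives have a fitted effect of over 60% in size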
Cytochrome P450 2D6 (Homo sapiens), sequence (P10635 whole entry, looked up): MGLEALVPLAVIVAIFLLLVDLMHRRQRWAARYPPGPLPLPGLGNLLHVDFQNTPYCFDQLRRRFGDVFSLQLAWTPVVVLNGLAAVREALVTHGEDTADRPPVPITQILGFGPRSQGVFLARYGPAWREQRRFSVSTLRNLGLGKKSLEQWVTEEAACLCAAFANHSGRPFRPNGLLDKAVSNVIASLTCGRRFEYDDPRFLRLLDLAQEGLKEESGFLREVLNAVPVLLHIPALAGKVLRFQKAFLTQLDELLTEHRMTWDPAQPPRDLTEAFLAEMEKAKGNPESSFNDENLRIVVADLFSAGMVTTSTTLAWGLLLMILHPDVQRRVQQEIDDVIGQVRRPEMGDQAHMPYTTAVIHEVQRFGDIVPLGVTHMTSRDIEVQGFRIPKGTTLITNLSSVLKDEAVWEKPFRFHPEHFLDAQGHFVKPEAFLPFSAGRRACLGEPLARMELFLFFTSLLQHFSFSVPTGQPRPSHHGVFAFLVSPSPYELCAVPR
Summary of the method: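 Luminescent read-out of luciferin formed by 5 nM human CYP2D6 demethylating 30 uM Luciferin-ME EGE (Km level) over 60 min at room temperature after NADPH regeneration addition. Data normalized to full inhibition by 1.43 uM quinidine.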

[12] = Cell Viability qHTS for small molecule stabilizers of the endoplasmic reticulum resident proteome (AID 1508629); conditions: cell viability counter-screen, 100 nM thapsigargin for final 4 h;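 note: compound exposure about 46 h in total before the viability read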; note: potency is the fitted concentration of half-maximal effect
[13] = molecular target: Cytochrome P450 3A4 (Homo sapiens) (UniProt P08684); assay: qHTS Assay for Inhibitors and Substrates of Cytochrome P450 3A4 (AID 884); note: potency is the fitted concentration of half-maximal effect; nearly all actives have a fitted effect of over 50% in size
Cytochrome P450 3A4 (Homo sapiens), sequence (P08684 whole entry, looked up): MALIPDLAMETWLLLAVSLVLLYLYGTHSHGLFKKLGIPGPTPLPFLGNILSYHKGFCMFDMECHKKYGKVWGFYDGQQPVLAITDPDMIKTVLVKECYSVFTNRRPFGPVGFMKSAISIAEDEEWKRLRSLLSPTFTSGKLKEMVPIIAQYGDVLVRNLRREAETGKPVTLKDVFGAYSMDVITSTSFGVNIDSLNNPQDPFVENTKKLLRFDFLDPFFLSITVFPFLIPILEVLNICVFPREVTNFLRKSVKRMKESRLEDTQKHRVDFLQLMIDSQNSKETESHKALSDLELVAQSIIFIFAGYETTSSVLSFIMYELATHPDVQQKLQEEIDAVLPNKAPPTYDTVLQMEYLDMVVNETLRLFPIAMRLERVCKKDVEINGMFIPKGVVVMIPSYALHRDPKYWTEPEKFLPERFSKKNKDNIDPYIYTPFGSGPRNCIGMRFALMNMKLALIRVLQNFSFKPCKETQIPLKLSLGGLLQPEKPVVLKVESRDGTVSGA
Summary of the method: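 Luminescent readout of luciferin produced by CYP3A4 (20 nM) dealkylation of Luciferin-PPXE, 25 uM (its KM). NADPH-driven reaction ran 60 min at RT after 10 min compound preincubation; data scaled to 57 uM ketoconazole as 100% inhibition.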

[14] = molecular target: Cytochrome P450 2C19 (Homo sapiens) (UniProt P33261); assay: qHTS Assay for Inhibitors and Substrates of Cytochrome P450 2C19 (AID 899); note: % is set by controls: 0 for no effect and ±100 for the full control effect; nearly all actives have a fitted effect of over 60% in size
Cytochrome P450 2C19 (Homo sapiens), sequence (P33261 whole entry, looked up): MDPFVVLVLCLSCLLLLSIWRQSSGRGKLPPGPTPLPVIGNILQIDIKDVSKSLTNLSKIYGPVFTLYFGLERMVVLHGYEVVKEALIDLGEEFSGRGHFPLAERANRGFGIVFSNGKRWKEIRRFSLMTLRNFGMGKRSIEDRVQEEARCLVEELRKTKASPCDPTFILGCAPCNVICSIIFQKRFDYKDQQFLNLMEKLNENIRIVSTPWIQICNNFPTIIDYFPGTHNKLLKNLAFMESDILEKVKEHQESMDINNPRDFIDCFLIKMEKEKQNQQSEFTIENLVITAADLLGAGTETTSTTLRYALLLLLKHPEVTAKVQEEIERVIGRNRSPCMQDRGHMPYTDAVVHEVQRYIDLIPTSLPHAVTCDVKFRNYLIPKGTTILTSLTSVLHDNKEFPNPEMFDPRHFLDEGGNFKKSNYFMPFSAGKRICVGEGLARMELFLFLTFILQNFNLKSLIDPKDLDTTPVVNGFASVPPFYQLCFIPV
Summary of the method: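 NADPH-dependent conversion of Luciferin-H EGE (10uM, at KM) by 5nM enzyme in 50mM KPO4, 60 min at 37C following 10 min compound preincubation. Stopped with luciferin detection buffer; luminescence read after 20 min.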

[15] = test system: Zika virus NS2B-NS3 protease; assay: Primary screen GU AMC qHTS for Zika virus inhibitors (AID 1347154);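 note: 0% = no-inhibitor control and -100% = no-enzyme control; nearly all actives have a fitted effect of over 70% in size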
Summary of the method: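 Unlinked Zika NS2B hydrophilic domain/NS3 protease domain noncovalent complex (25 nM final) in 10 mM Tris-HCl pH 8.0, 0.01% Tween 20, with AMC peptide substrate. Fluorescence (ex 340, em 450 nm) change over 15 min, room temperature; percent inhibition fitted to 4-parameter Hill equation.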

[16] = Primary qHTS for small molecule stabilizers of the endoplasmic reticulum resident proteome: Secreted ER Calcium Modulated Protein (SERCaMP) assay (AID 1508630); note: % is set by controls: 0 for no effect and ±100 for the full control effect
Summary of the method: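 The SH-SY5Y reporter protocol was run at 3 concentrations up to 38.3 uM (primary) or 11 concentrations (follow-up): 16 h compound, 100 nM thapsigargin for 4 h, then extracellular luciferase luminescence.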

CN(C)C/C=C(\c1ccc(Br)cc1)c1cccnc1
-7.55%: max response ([9]; measured here: cell count channel max response)
-11.6%: max response ([9]; measured here: lipid channel max response)
inactive: Potency [1] > 11.4 µM | activity change, negative = inhibition ([2]; at 7.69 µM (top of the series)) 5.82% | activity change, negative = inhibition ([2]; at 17.2 µM (top of the series)) 4.78% | activity change, negative = inhibition ([2]; at 38 µM (top of the series)) 14.9% | activity change, negative = inhibition ([3]; at 7.69 µM (top of the series)) -7.27% | activity change, negative = inhibition ([3]; at 17.2 µM (top of the series)) -12.7% | activity, negative = inhibition ([4]; at 7.69 µM (top of the series)) 3.29% | activity, negative = inhibition ([4]; at 17.2 µM (top of the series)) 7.82% | activity, negative = inhibition ([4]; at 38 µM (top of the series)) -15.8% | outcome [5] | Potency [6] | outcome [7] | outcome [8] | activity change, negative = inhibition ([9]; at 25.7 µM (top of the series)) -2.94%

COc1ccc(/C=C\C(=O)Nc2ccccc2C(=O)O)cc1OC
inactive: activity change, negative = inhibition ([2]; at 38 µM (top of the series)) -10.8% | activity change, negative = inhibition ([3]; at 38 µM (top of the series)) -3.53% | activity, negative = inhibition ([4]; at 38 µM (top of the series)) 7.79% | Potency [10] | Potency [11] | max response [12] -9.06%

COc1cccc(CCc2ccccc2OCC[C@@H]2C[C@@H](O)CN2C)c1
active: Potency [13] 3.16 µM | Potency [12] 15.8 µM

CCOC(=O)c1c(C)[nH]c2ccc3c(c12)CN1CCc2cc(OC)ccc2[C@@H]1O3
inactive: Potency [14]

CCCCC/C=C\C/C=C\CCCCCCCC(=O)O[C@@H](CO)COC(=O)CCCCCCCCCCCCCCCCC
inactive: activity change, negative = inhibition [15] 7.9% [at 6.83 µM] | activity change, negative = inhibition [16] 6.55% [at 3.88 µM]

COC(C)(C)CCCC(C)C/C=C/C(C)=C/C(=O)O (configuration not stated)
inactive: Potency [15] | Potency [16]

CCCCCCCCCCCCCCCCCCOC[C@H](COP(=O)([O-])OCC[N+](C)(C)C)OC(C)=O
inactive: activity change, negative = inhibition [15] 10.6% [at 6.83 µM] | activity change, negative = inhibition [16] 33.9% [at 3.88 µM]

N[C@@H](C(=O)O)[C@@H](CC(=O)O)c1ccc(Cl)cc1
inactive: Potency [15] | Potency [16]

Cc1ccc2c(c1)C(=O)C1(O)CCN(c3ccccc3)C1=N2 (configuration not stated)
inactive: Potency [15] | Potency [16]

H-LVVYPWTQR-OH
inactive: activity change, negative = inhibition [15] 5.8% [at 6.83 µM] | activity change, negative = inhibition [16] 18.2% [at 3.88 µM]
